PubChem BioAssay (NCATS)
Results filed as inconclusive are left out. The source made the active and inactive calls. Unless noted, calls come from the whole dose curve; as a rule, active = well fitted curve in the direction sought with a large enough effect; inconclusive = small, poorly fitted or top-dose-only effect, or another doubt; inactive = no such curve, though single readings can be large; an effect the other way counts as inactive or inconclusive.

Key:
[1] = biological target: Estrogen receptor (Homo sapiens) (UniProt P03372); assay: qHTS assay for small molecule antagonists of estrogen receptor alpha signaling (AID 588513; active = well fitted curve in the direction sought with a large enough effect in the signal ratio, with a control signal flat, not every such curve was filed as active; the % refers to the signal ratio; note: % is set by controls: 0 for no effect and ±100 for the full control effect)
Chain of Estrogen receptor (Homo sapiens) (P03372 whole entry, looked up): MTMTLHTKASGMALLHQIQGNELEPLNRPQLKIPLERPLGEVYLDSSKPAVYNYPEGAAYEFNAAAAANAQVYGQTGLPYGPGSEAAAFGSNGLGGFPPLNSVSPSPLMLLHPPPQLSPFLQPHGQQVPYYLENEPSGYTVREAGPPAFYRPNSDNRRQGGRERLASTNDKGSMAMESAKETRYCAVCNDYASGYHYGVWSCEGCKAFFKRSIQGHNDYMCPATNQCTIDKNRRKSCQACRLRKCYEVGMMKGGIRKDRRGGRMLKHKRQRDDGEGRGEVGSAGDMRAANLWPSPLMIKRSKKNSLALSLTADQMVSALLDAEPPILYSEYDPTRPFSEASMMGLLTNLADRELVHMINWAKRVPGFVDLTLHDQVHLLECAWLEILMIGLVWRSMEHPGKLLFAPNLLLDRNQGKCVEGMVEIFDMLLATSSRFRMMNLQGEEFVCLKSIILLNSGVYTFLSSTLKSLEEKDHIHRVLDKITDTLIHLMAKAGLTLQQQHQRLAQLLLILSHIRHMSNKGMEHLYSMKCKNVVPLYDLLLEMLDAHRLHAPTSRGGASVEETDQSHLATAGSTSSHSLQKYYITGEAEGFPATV
In short: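 Beta-lactamase reporter, antagonist mode, HEK 293 GripTite cells; 0.5nM E2 stimulus, 18 h, 37 C; CCF4 dye 2 h RT; fluorescence. IC50 and efficacy from Hill fits, normalized to E2 and DMSO.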

[2] = biological target: Estrogen receptor (Homo sapiens) (UniProt P03372); assay: qHTS assay for small molecule agonists of estrogen receptor alpha signaling (AID 588514; calls by dose curve;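 note: 0% = vehicle only and 100% = reference agonist; nearly all actives have a fitted effect of over 70% in size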)
In short: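 EC50 and efficacy came from Hill fits of beta-lactamase reporter signal (CCF4 dye, 2 h at room temperature) scaled between DMSO and 20 nM 17-beta-estradiol. Agonist mode: HEK293 ER-alpha-UAS-bla cells in charcoal/dextran-stripped serum medium, 18 h compound exposure at 37 C.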

[3] = biological target: Glucocorticoid receptor (Homo sapiens) (UniProt P04150); assay: qHTS assay for small molecule agonists of glucocorticoid receptor signaling (AID 588532; active = well fitted curve in the direction sought with a large enough effect in the signal ratio, with a control signal flat; the % refers to the signal ratio;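 note: 100% = dexamethasone at 0.1 µM and 0% = DMSO only wells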); details: HeLa MMTV-bla, beta-lactamase ratio, agonist, 18 h; stronger effect = higher value; percent of dexamethasone control, DMSO zero
Chain of Glucocorticoid receptor (Homo sapiens) (P04150 whole entry, looked up): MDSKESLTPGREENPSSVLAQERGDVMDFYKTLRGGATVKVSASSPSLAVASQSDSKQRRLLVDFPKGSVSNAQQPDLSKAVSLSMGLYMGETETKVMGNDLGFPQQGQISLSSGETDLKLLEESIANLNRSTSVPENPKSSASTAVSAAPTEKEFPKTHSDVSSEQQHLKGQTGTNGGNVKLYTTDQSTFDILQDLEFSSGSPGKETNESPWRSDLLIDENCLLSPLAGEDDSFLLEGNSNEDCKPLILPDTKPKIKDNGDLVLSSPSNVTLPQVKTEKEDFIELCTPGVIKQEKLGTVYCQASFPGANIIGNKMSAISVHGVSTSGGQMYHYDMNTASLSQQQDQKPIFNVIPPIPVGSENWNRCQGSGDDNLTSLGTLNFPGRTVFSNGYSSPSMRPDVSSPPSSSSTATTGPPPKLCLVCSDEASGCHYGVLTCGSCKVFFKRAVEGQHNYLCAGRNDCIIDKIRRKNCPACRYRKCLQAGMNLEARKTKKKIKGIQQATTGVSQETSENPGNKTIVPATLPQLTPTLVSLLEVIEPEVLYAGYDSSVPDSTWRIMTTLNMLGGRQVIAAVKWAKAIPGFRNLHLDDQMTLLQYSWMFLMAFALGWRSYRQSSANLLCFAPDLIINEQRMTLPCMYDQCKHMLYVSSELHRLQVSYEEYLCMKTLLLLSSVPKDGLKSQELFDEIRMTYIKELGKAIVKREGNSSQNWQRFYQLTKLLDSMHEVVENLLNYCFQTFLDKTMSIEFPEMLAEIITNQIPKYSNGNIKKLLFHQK
In short: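 Titration series, up to 92 uM, applied to GRE-bla HeLa cells for 18 h at 37 C. Detection by CCF4 FRET substrate after 2 h at RT.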

[4] = qHTS assay for small molecule antagonists of peroxisome proliferator-activated receptor delta signaling (AID 588535); details: HEK293T PPARd-UAS-bla, beta-lactamase FRET ratio, 18 h; 460 nm channel;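 note: cells co-treated with a PPAR-delta agonist as stimulator during compound exposure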
In short: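 Inhibition of PPAR-delta response element-driven beta-lactamase expression is measured in HEK293T cells exposed to a compound titration series for 18 hrs at 37 C. Half-maximal inhibition comes from Hill equation fitting.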

[5] = biological target: Peroxisome proliferator-activated receptor gamma (Homo sapiens) (UniProt P37231); assay: qHTS assay for small molecule agonists of peroxisome proliferator-activated receptor gamma signaling (AID 588536; active = well fitted curve in the direction sought with a large enough effect in the signal ratio, with a control signal flat, not every such curve was filed as active; the % refers to the signal ratio;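 note: 0% = DMSO basal wells and 100% = rosiglitazone at 2 µM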)
Chain of Peroxisome proliferator-activated receptor gamma (Homo sapiens) (P37231 whole entry, looked up): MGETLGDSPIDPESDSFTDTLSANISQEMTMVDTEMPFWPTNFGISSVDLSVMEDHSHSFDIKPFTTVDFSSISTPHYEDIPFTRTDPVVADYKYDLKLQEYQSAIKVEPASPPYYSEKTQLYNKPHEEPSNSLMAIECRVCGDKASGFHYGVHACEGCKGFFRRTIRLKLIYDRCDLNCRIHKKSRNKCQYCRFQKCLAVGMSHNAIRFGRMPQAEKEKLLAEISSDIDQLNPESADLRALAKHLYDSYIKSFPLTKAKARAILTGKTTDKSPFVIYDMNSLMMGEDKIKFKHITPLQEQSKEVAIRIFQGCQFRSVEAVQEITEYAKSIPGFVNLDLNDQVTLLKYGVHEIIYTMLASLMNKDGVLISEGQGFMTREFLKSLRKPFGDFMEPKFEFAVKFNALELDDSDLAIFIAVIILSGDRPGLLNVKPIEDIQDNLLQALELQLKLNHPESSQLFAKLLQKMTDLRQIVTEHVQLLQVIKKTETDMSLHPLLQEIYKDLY
In short: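 Cells were plated and held 6–6.5 h at 37 C, then compounds were added as a titration series. After a further 16 h, CCF4 dye was loaded for 2 h at room temperature and emission at 460/530 nm recorded.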

[6] = biological target: Vitamin D3 receptor (Homo sapiens) (UniProt P11473); assay: qHTS assay for small molecule antagonists of vitamin D receptor signaling (AID 588541; calls by dose curve;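 note: receptor activated by calcitriol during compound treatment; series mostly up to about 77 µM; % is set by controls: 0 for no effect and ±100 for the full control effect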)
Chain of Vitamin D3 receptor (Homo sapiens) (P11473 whole entry, looked up): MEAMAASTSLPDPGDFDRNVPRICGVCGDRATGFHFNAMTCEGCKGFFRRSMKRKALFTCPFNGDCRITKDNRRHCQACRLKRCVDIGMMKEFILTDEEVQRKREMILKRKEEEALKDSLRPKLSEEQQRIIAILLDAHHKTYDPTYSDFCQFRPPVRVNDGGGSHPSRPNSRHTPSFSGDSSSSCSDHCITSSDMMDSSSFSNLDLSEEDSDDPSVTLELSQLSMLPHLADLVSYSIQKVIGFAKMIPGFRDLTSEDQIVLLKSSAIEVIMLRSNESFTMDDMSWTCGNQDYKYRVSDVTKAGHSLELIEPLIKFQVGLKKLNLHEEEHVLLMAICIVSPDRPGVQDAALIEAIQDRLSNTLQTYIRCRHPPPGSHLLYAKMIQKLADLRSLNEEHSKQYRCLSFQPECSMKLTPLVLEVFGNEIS
In short: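 VDR-UAS-bla HEK293T cells (2000/well, 2% charcoal-stripped FBS) were treated with titrated compounds plus 1-alpha,25-dihydroxyvitamin D3 (50 nM or 3 nM final) for 16 h at 37 C. CCF4 beta-lactamase fluorescence was read; Hill fits gave IC50.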

[7] = qHTS assay for small molecule agonists of retinoid X receptor alpha signaling (AID 588544; calls by dose curve;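 for activation: 0% = DMSO basal wells and 100% = reference agonist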); details: HEK293T RXRa-UAS-bla, beta-lactamase reporter, 18 h; 530 nm emission
[8] = biological target: Retinoic acid receptor RXR-alpha (Homo sapiens) (UniProt P19793); assay: as above
Chain of Retinoic acid receptor RXR-alpha (Homo sapiens) (P19793 whole entry, looked up): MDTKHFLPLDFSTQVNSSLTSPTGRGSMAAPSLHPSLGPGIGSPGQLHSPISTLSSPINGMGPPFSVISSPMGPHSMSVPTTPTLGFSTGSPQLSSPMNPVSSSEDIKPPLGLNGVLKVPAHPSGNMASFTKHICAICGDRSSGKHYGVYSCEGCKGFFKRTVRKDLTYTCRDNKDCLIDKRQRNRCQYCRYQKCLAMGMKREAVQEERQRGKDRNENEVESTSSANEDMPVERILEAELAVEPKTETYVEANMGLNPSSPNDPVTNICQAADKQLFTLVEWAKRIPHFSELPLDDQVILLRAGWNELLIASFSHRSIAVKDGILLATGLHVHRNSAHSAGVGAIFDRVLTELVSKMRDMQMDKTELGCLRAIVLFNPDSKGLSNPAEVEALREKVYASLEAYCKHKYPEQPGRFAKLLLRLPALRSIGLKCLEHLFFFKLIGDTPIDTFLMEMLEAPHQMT

[9] = biological target: Thyroid hormone receptor beta (Homo sapiens) (UniProt P10828); assay: qHTS assay for small molecule agonists of thyroid hormone receptor beta signaling (AID 588545; calls by dose curve)
Chain of Thyroid hormone receptor beta (Homo sapiens) (P10828 whole entry, looked up): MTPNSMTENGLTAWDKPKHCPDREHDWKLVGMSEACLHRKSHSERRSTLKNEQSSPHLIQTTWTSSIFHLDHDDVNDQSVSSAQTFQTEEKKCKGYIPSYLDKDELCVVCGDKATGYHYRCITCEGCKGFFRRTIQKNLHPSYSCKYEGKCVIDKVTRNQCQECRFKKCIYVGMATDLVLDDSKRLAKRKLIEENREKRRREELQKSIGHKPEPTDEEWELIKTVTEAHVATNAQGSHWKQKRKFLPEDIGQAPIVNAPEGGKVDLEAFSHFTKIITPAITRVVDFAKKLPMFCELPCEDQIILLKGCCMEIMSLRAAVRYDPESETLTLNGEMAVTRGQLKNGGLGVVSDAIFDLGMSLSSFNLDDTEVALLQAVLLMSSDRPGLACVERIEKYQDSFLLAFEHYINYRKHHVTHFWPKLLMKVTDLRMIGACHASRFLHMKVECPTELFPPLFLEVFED
In short: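 In this cell-based screen, titrated compounds act on HEK 293 cells held in medium with 2% charcoal/dextran FBS, NEAA and pyruvate for 18 hrs at 37 C. Responses are expressed relative to T3 (10 nM) as 100% and basal DMSO as 0%.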

[10] = qHTS assay for small molecule antagonists of retinoid X receptor alpha signaling (AID 588546; active = well fitted inhibition curve with a large enough effect in the signal ratio, with a control signal flat, not every such curve was filed as active; the % refers to the signal ratio;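 note: cells stimulated with 9-cis-retinoic acid as agonist; % is set by controls: 0 for no effect and ±100 for the full control effect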); details: HEK293T RXRa-UAS-bla, beta-lactamase ratio, antagonist mode; measured here: W530 green channel, cytotoxicity proxy
In short: (§1)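 Beta-lactamase reporter inhibition, read as CCF4 fluorescence ratio (ex 405, em 460/530 nm) after 2 h at RT. HEK293T UAS-bla cells, 2500/well, were stimulated with 9-cis-RA at 500 or 100 nM final alongside test compound for 18 h at 37 C.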

[11] = biological target: Retinoic acid receptor RXR-alpha (Homo sapiens) (UniProt P19793); assay: as above; details: HEK293T RXRa-UAS-bla, beta-lactamase ratio, antagonist mode
In short: as §1

[12] = qHTS assay for small molecule activators of the nuclear factor-kappa B (NF-kB) signaling pathway (AID 651749; active = well fitted activation curve with a large enough effect in the signal ratio; the % refers to the signal ratio; note: series mostly up to about 77 µM; % of control where 0% means no effect); details: NF-kB-bla ME-180 cells, beta-lactamase FRET ratio, 16 h; activation: stronger effect = higher value
In short: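 Human ME-180 cervical cells with an NF-kB-bla construct; compounds added via 23 nL pin transfer, DMSO as vehicle; incubation 16 hr. Reporter activity measured by FRET disruption.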

[13] = qHTS assay for environmental chemicals that activate the Aryl hydrocarbon Receptor (AhR) signaling pathway (AID 651777); details: 1A2-DRE human hepatoma cells, luciferase, 24 h; activation: stronger effect = higher value; note: % of control where 0% means no effect; nearly all actives have a fitted effect of over 15% in size
In short: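 Stable CYP1A2 promoter/DRE-luciferase human hepatoma line treated 24 hr; One-Glo luminescence, 30 min RT.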

[14] = biological target: Peroxisome proliferator-activated receptor alpha (Homo sapiens) (UniProt Q07869); assay: qHTS assay for small molecule agonists of the peroxisome proliferator-activated receptor alpha (PPARalpha) signaling pathway (AID 651778); details: PathHunter PPARalpha complementation, chemiluminescence, 6 h; max response: stronger effect = higher value; note: % of control where 0% means no effect
Chain of Peroxisome proliferator-activated receptor alpha (Homo sapiens) (Q07869 whole entry, looked up): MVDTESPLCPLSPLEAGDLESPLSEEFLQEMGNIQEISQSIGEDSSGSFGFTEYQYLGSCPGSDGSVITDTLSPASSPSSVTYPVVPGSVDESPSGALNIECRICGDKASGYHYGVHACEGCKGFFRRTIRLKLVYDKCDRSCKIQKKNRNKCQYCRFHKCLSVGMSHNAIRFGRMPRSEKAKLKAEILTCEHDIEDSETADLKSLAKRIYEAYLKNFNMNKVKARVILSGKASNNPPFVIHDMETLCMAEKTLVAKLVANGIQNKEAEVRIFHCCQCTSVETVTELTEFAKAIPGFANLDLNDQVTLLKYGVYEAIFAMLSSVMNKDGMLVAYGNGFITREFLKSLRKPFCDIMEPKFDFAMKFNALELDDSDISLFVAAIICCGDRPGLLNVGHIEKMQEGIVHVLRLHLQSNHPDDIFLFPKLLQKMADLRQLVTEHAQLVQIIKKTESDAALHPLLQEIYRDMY
In short: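 Cells plated at 2,000/well and held overnight at 37 C, 5% CO2, then compound added by pin tool for 6 hr; after PathHunter detection reagent and 60 min at room temperature, chemiluminescence from enzyme complementation was read.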

[15] = qHTS assay for small molecule agonists of the antioxidant response element (ARE) signaling pathway measured by Nrf2-dependant transcriptional activity - cell viability counter screen (AID 720653; active = well fitted curve in the direction sought with a large enough effect in the repeat runs; an effect the other way counts as inactive or inconclusive; note: % is set by controls: 0 for no effect and ±100 for the full control effect); details: ARE-bla HepG2 viability, CellTiter-Glo ATP luminescence, 16 h; max response: stronger effect = lower value
In short: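 ARE-bla HepG2 cells (2,000/well) rested 5 hrs at 37C/5% CO2, then exposed to compounds in DMSO for 16 hrs. Viability was read in the same wells as intracellular ATP by luminescence, 30 min at room temperature after reagent addition.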

[16] = qHTS assay for cell viability of HEK293 cells (AID 743288); details: ATP luminescence (CellTiter-Glo), 18 h; max response: stronger effect = lower value; note: % is set by controls: 0 for no effect and ±100 for the full control effect; nearly all actives have a fitted effect of over 50% in size
In short: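 ATP luminescence (CellTiter-Glo) reports metabolically competent cell number after parental HEK293 cells, 2,000/well, were treated with DMSO-dissolved compounds for 18 h at 37 C; reagent incubation 30 min, room temperature.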

[17] = qHTS assay for cell viability of the p53RE-bla HCT-116 cell line (AID 743292); note: % is set by controls: 0 for no effect and ±100 for the full control effect; nearly all actives have a fitted effect of over 55% in size
In short: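 Readout: CellTiter-Glo luminescence after 30 min RT. Treatment: compounds in DMSO, 16 h, 37 C. Cells: CellSensor p53RE-bla HCT-116, 4,000/well, preincubated 5 h.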

[18] = biological target: Nuclear receptor subfamily 1 group I member 2 (Rattus norvegicus) (UniProt Q9R1A7); assay: qHTS assay for small molecule activators of the rat pregnane X receptor (rPXR) signaling pathway (AID 651751; call rule not given here; note: 0% is about no effect); details: rPXR reporter cells, luciferase (One-Glo), 24 h
Chain of Nuclear receptor subfamily 1 group I member 2 (Rattus norvegicus) (Q9R1A7 whole entry, looked up): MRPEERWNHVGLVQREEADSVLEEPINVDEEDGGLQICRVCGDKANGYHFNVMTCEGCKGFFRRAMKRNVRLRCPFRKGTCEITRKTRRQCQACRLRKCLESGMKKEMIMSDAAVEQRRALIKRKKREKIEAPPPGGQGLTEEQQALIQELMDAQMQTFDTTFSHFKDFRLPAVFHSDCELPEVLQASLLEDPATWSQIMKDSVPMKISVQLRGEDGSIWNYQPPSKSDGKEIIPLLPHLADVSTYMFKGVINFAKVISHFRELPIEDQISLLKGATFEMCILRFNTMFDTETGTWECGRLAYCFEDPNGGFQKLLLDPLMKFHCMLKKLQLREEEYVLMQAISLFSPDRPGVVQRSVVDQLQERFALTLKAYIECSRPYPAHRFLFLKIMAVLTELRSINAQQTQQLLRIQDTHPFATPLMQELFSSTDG

[19] = qHTS assay for small molecule activators of the human pregnane X receptor (PXR) signaling pathway (AID 720659; call rule not given here; note: 0% is about no effect)
[20] = biological target: Thyroid hormone receptor beta (Homo sapiens) (UniProt P10828); assay: qHTS assay for small molecule antagonists of thyroid hormone receptor beta signaling (AID 588547; active = well fitted inhibition curve with a large enough effect in the signal ratio, with a control signal flat, not every such curve was filed as active; the % refers to the signal ratio); details: TR-UAS-bla HEK293, beta-lactamase ratio, antagonist mode, 18 h
In short: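 TR-UAS-bla GripTite HEK293 cells in 2% charcoal/dextran FBS medium were preincubated 4 h at 37 C, given compound (0.59 nM to 92 uM) plus 0.4 nM T3 (final) for 18 h, then CCF4 for 2 h at RT; Hill fit gave IC50.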

CCCCCCCCCCCCCCC(=O)OC
-9.41%: max response [10]
-7.18%: max response [4]
inactive: Potency [1] | Potency [2] | activation [3] -1.65% | outcome [5] | Potency [6] | Potency [8] | Potency [9] | max response [11] 8.47% | activation [12] 0.418% | activation [13] -1.03% | max response [14] -0.882% | max response [15] -2.69% | max response [16] -7.2% | Potency [17] | max response [18] -2.84% | outcome [19]
2.13%: max response [7]

CCCCCCCCCCCCCc1ccccc1
inactive: Potency [1] | Potency [2] | activation [3] -7.21% | outcome [5] | Potency [6] | Potency [8] | Potency [9] | max response [11] -2.52% | activity change % (negative = inhibition) [20] 11.3% | activation [12] -0.242% | activation [13] 2.83% | max response [14] -0.643% | max response [15] -7.31% | max response [16] 4.66% | Potency [17] | max response [18] 0.527% | outcome [19]
-8.78%: max response [7]
21.6%: max response [4]
-13.4%: max response [10]

CC(C)OC(=O)c1ccccc1C(=O)OC(C)C
-10.4%: max response [7]
-19.4%: max response [10]
inactive: Potency [1] | Potency [2] | activation [3] -6.71% | outcome [5] | Potency [6] | Potency [8] | max response [11] -1.37% | activation [12] -2.02% | activation [13] 1.05% | max response [14] -0.635% | max response [15] 0.0901% | max response [16] -5.59% | Potency [17] | max response [18] 2.54% | outcome [19]

CCOC(=O)C1=NN(c2ccc(Cl)cc2Cl)C(C)(C(=O)OCC)C1 (stereo not drawn)
inactive: Potency [1] | Potency [2] | activation [3] -2.41% | Potency [6] | Potency [8] | Potency [9] | activation [12] -1.4% | activation [13] -3.22% | max response [14] 0.459% | max response [15] 0.425% | max response [16] -23.5% | Potency [17] | max response [18] -0.641%
-4.87%: max response [7]

CC(=O)/C=C/C1C(C)=CCCC1(C)C (stereo not drawn)
1.01%: max response [10]
-18.3%: max response [4]
inactive: Potency [1] | Potency [2] | outcome [5] | Potency [8] | Potency [9] | max response [11] -10.8% | activity change % (negative = inhibition) [20] 5.94% | activation [13] 0.579% | max response [14] -0.682% | max response [15] 1.13% | max response [16] -13.5% | Potency [17] | max response [18] 8.79%
0.774%: max response [7]

c1ccc2c(c1)Cc1ccccc1-2
-16.6%: max response [10]
inactive: Potency [1] | Potency [2] | outcome [5] | Potency [6] | Potency [8] | Potency [9] | max response [11] -2.65% | activity change % (negative = inhibition) [20] -15.6% | activation [12] -1.09% | activation [13] 1.34% | max response [14] -0.262% | max response [15] -7.29% | max response [16] -4.41% | Potency [17] | max response [18] -3.34% | outcome [19]
-12.1%: max response [7]

CCCCN(CCCC)CCCC
-19.1%: max response [10]
31.3%: max response [4]
-9.25%: max response [7]
inactive: Potency [1] | Potency [2] | activation [3] 8.81% | Potency [6] | Potency [8] | Potency [9] | max response [11] 2.35% | activity change % (negative = inhibition) [20] -2.52% | activation [12] -1.19% | activation [13] -2.43% | max response [14] 3.75% | max response [15] -5.72% | max response [16] -10.1% | Potency [17] | max response [18] -4.71% | outcome [19]

O=C(c1ccc(Cl)cc1)c1ccc(Cl)cc1
inactive: Potency [1] | Potency [2] | outcome [5] | Potency [6] | Potency [8] | Potency [9] | max response [11] 7.91% | activation [12] 1.57% | activation [13] -0.153% | max response [14] -1.26% | max response [15] -5.32% | max response [16] -7.2% | Potency [17] | max response [18] 0.85% | outcome [19]
6.29%: max response [7]
24.6%: max response [4]
-11.4%: max response [10]

CCC(=O)OCCc1ccccc1
20.5%: max response [4]
-6.4%: max response [10]
inactive: Potency [1] | Potency [2] | activation [3] -12.1% | outcome [5] | Potency [6] | Potency [8] | Potency [9] | max response [11] 3.85% | activity change % (negative = inhibition) [20] -6.7% | activation [12] 1.34% | activation [13] 2.12% | max response [14] -0.0633% | max response [15] 0.747% | max response [16] -5.25% | max response [18] -2.51% | outcome [19]
-7.14%: max response [7]

C/C=C/C=C/CCCCCCCO
19.5%: max response [10]
19.3%: max response [4]
11.1%: max response [7]
inactive: Potency [1] | Potency [2] | activation [3] -6.08% | Potency [6] | Potency [8] | Potency [9] | max response [11] -19.2% | activity change % (negative = inhibition) [20] -0.935% | activation [12] -0.666% | activation [13] -1.79% | max response [14] 0.881% | max response [15] -8.82% | max response [16] -6.91% | Potency [17] | max response [18] -0.307% | outcome [19]

CNc1nc(=O)n(C2CCC(O)CC2)c(=O)n1C (stereo not drawn)
29.9%: max response [4]
-9.65%: max response [10]
-9.94%: max response [7]
inactive: Potency [1] | Potency [2] | activation [3] 2.82% | outcome [5] | Potency [6] | Potency [8] | Potency [9] | activity change % (negative = inhibition) [20] -13.9% | activation [12] -0.329% | activation [13] -1.26% | max response [14] -1.33% | max response [15] -6.82% | max response [16] -1.62% | Potency [17] | max response [18] -0.414% | outcome [19]
